Bioassay records: PubChem BioAssay, several laboratories
INS promoter inh – inhibitors of insulin promoter-driven GFP, primary screen, imaging, TRM-6 cells (human fetal islet line), eGFP reporter, cell count. reporter expression induced with tamoxifen. inhibition, % at 2 µM. 0.9% of 130,000 active. AID 1273, 2008;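 active = inhibition above the mean plus 3 SD, with well images judged a real hit on visual review, cut at about 60% in these data, passing the limit was not always enough; inconclusive = inhibition over the cutoff but images rejected on review; inactive = inhibition not above the cutoff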
SDO1 yeast rescue – growth rescue of sdo1-depleted yeast, primary screen, S. cerevisiae, bone marrow failure model; AID 817, 2007; 0.21% of 140,000 active; S. cerevisiae sdo1-depleted JHY4D growth rescue, OD600 30 h; hits give high values; pdr5 snq2 efflux-pump mutant strain; z-score at 10 µM;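 active = z-score above 3 at both the 24 hr and the 30 hr optical density reads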;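 also: z-score against mean and SD of all compound wells on the same plate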
Measles CPE – compounds protecting cells from measles virus cytopathic effect, primary screen, measles RdRp inhibitor project, single point, MLSMR library, absorbance; Measles virus-infected cells, CPE protection; protection (pct of control), % at 4 µM; 1.5% of 140,000 active; in the data active = protection mostly above about 24%, no sharp cut-off; inactive = mostly below about 26%
ROMK mod – ROMK potassium channel modulators, primary screen, cell-based, thallium flux, MLSMR library. B-score at 10 µM. Tet-inducible ROMK, thallium flux fluorescence; actives lie on both sides. ATP-sensitive inward rectifier potassium channel 1 (Homo sapiens), P48048. 2% of 130,000 active;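 active = signal ratio slope over the read window, or its plate-corrected B-score, at least 3 SD from the plate mean, either direction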;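 also: B-score of the F/F0 ratio slope over 7 to 12 s after thallium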
Target sequence (P48048 whole entry, looked up): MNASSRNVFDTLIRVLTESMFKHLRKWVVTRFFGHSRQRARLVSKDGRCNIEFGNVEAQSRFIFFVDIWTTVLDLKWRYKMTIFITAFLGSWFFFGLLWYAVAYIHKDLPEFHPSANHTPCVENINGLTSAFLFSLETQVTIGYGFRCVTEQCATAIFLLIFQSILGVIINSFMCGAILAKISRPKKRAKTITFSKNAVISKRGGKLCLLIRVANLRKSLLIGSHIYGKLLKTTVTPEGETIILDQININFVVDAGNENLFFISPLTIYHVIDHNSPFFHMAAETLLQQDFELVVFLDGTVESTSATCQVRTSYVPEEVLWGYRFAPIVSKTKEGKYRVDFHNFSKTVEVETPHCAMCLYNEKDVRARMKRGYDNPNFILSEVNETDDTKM
ROMK retest – ROMK channel modulator hit retest, confirmation, cell-based, thallium flux, duplicate, resupplied hits; shares compounds with ROMK mod; fluorescence ratio; hits give low values; 54% of 3,000 active; normalized thallium flux (F/F0 slope) at 10 µM; AID 1917, 2009;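 active = Flux at 10 µM at least 3 SD below or above vehicle control mean in one or both replicates; inconclusive = no clear call, values can overlap the other calls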
* marks the source's active call; other numbers are inactive results; ? = inconclusive; / = no result given. Hits are enriched below; roughly 3% of the tested compounds scored in any of these assays.

SMILES | INS promoter inh | SDO1 yeast rescue | Measles CPE | ROMK mod | ROMK retest
COc1ccc(C(=O)NC2CCCCCC2)cc1S(=O)(=O)N1CCCc2ccccc21 | 17 | -0.95 | 3 | / | /
O=C(CN1CCCc2ccccc21)NCCc1ccc(F)cc1 | -12 | / | / | -0.032 | /
CC(=O)c1cc(C#N)c(N2CCCC2)nc1C | / | / | / | 0.077 | /
CCOc1ccc(NC(=S)N2CCc3cc(OC)c(OC)cc3C2COc2ccc3c(C)cc(=O)oc3c2)cc1 (configuration not stated) | / | 0.8 | 6 | / | /
CC(C)CCN1CCN(Cc2cccc3cccnc23)CC1CCO (configuration not stated) | -6 | / | / | -1.3 | /
COc1cccc(NC(=O)c2cccc(C)c2[N+](=O)[O-])c1 | / | / | / | 4.3* | 0.082
CCOC(=O)C1CCN(C(=O)COc2cc(C)c(Br)cc2C)CC1 | 38 | -0.42 | 2 | -4.9* | 0.058*
COc1cccc(C(=O)Nc2ccc(NC(=O)C(C)(C)C)cn2)c1 | -11 | 1.1 | 10 | -0.041 | /
COC(=O)CS(=O)(=O)c1ccc(C)cc1 | 13 | / | / | 0.46 | /
CCCCn1c(N)c(N(CCC(C)C)C(=O)COC(=O)c2ccccc2)c(=O)[nH]c1=O | / | / | / | 0.039 | /
CCOc1ccc(-c2nn(-c3ccccc3)cc2/C=C2\SC(=S)N(C3CCS(=O)(=O)C3)C2=O)cc1 (configuration not stated) | 11 | 0.91 | 12 | -5.4* | 0.049*
CCCCCCCC[n+]1cccc2c3ccccc3ccc21 | -57 | / | / | / | 0.052*
Fc1ccc(N2CCN(c3ncnc4c3nnn4Cc3ccccc3Cl)CC2)cc1 | 38 | -1 | 2 | -2.7* | 0.066*
O=C(NCC1CCCO1)C(c1ccc(N2CCOCC2)cc1)N(C(=O)Cn1nnc2ccccc21)c1ccccc1F (configuration not stated) | 30 | / | / | -2.1 | /
COC(=O)c1c(C)nc(C)c2c(=O)oc3ccccc3c12 | -11 | -0.51 | 3 | / | ?
CC(C)CC(=O)Nc1ccc2nn(-c3ccccc3)nc2c1 | 17 | -0.67 | 3 | 1.6 | /
NC1=CC(=O)c2cccc3cccc1c23 | -100 | / | / | -3.8* | 0.051*
Cc1c(NC(=S)N/N=C/c2ccc(Br)cc2)c(=O)n(-c2ccccc2)n1C | / | / | / | -0.0073 | /
CC(C)c1ccc(NC(=O)C(c2ccccc2)N2CC(=O)Nc3ccccc32)cc1 (configuration not stated) | -5 | -1.1 | 2 | 1.9* | 0.079
CCNc1nc(NCC)n2c(SCC(=O)c3ccccc3Cl)nnc2n1 | 21 | / | / | -0.44 | /
CCOC(=O)CNC(=O)CCCCCC(=O)NCC(=O)OCC | 30 | -0.13 | 8 | 0.092 | 0.071
Cc1cc(S(=O)(=O)NC2CCCCC2)ccc1-n1cnnn1 | / | / | / | 0.28 | /
COc1ccc(C(=O)C2CCCN(S(=O)(=O)c3cccnc3)C2)c(C)c1 (configuration not stated) | / | / | / | -8.6* | 0.075
COc1ccc(-n2c(C)c([N+](=O)[O-])c3ccc(O)c(CN(C)C)c32)cc1 | 53 | 0.15 | 15 | / | 0.033*
S=C1NC2(CCCCC2)N=C1c1ccccc1 | 0 | -0.02 | 7 | -1.1 | /
SMILES | INS promoter inh | SDO1 yeast rescue | Measles CPE | ROMK mod | ROMK retest
Cc1ccc(NC(=O)CN(c2ccc(Cl)cc2)S(=O)(=O)c2cc([N+](=O)[O-])ccc2Cl)cc1 | 8 | -1.8 | 6 | -0.37 | /
O=C(/C=C/c1cccs1)c1ccc(N2CCOCC2)cc1 | / | / | / | 2.5* | 0.076
Cc1ccc(NS(=O)(=O)c2cccc(C(=O)NCC(c3cccs3)N(C)C)c2)cc1 (configuration not stated) | / | / | / | 0.78 | /
CC1(C)CC(=O)c2c(O)cc(O)cc2O1 | -57 | 0.72 | 9 | / | /
Cc1c(N=C2SC(CC(=O)Nc3ccccc3)C(=O)N2CCN2CCOCC2)c(=O)n(-c2ccccc2)n1C (configuration not stated) | / | / | / | 0.65 | /
O=C(CSc1ccc2ccccc2n1)NCc1ccc2c(c1)OCO2 | / | / | / | -5.2* | ?
COc1ccc(/C=C/C2=Nc3ccccc3NC(C)(C)C2)cc1OC | / | / | / | -7.8* | 0.043*
COc1ccccc1N=C(C)C1=C(O)CC(c2ccccc2)CC1=O (configuration not stated) | -163 | / | / | 8* | 0.082
O=C(/C=C/c1ccccc1)Nc1nnc(-c2ccco2)o1 | -58 | / | / | -0.025 | /
O=C(NNC1=Nc2cccc3cccc1c23)c1ccc(Br)cc1 | -49 | / | / | -3.4* | 0.079
O=C(CCc1c[nH]c2ccccc12)N1CCN(c2ccc(O)cc2)CC1 | 19 | / | / | 0.17 | /
CC(C)C(CO)NC(=O)CC(=O)NC(CO)C(C)C (configuration not stated) | 14 | 0.81 | 34 | / | /
Cc1ccc(NC(=O)CSC(C)C(=O)NCCc2ccccn2)cc1 (configuration not stated) | / | / | / | -2.8* | 0.072
COc1ccc(-c2nnnn2-c2ccc(F)cc2F)cc1 | 5 | / | / | -3.3* | ?
Cc1ccc2c(c1)C(=O)C(=O)N2CCCOc1ccccc1 | -33 | / | / | 3.6* | 0.074
N#Cc1cc2c(nc1SCC(=O)Nc1sc3c(c1C#N)CCC3)CCCCCC2 | 20 | -1.2 | 23 | / | /
Cc1ccc(C(C)C)c(OCc2nn(CC(=O)c3ccc(OC(F)F)cc3)c3[n+]2CCCCC3)c1 | / | / | / | -4.2* | 0.055*
CC(=O)Nc1cccc(C(=O)/C=C/c2ccc(Br)cc2)c1 | 41 | -2.1 | 6 | / | /
CN1c2cccc3cccc(c23)N(C)C1(C)C | -6 | 0.74 | 8 | -0.061 | /
Cc1ccc(C)c(Nc2nc3nonc3nc2N2CCOCC2)c1 | -25 | 1.5 | 5 | -3.5* | ?
CC1CCCC(NC(=O)COC(=O)CN2C(=O)C3CCCCC3C2=O)C1C (configuration not stated) | / | 0.71 | 8 | / | /
O=c1c2ccccc2sn1-c1ccc(S(=O)(=O)N2CCCCC2)cc1 | 28 | / | / | / | /
CC(=O)O[C@]1(C(C)=O)CC[C@H]2[C@@H]3C=C(Cl)C4=CC(=O)CC[C@]4(C)[C@H]3CC[C@@]21C | -5 | -0.19 | 8 | / | 0.075
CCn1nnc(NC(=O)C(c2ccccc2)c2ccccc2)n1 | / | / | / | -7.3* | 0.077
CCn1c2c(c(=N)c3ccccc31)CCC2 | / | / | / | 0.56 | /
CC(C)C(c1nnnn1Cc1ccco1)N1CCN(C2CCCC2)CC1 (configuration not stated) | / | -0.44 | 7 | -1.1 | /
COc1cc2c(cc1OC)CN(c1nc(CN3CCCCC3)nc3sc4c(c13)CCCC4)CC2 | 27 | -0.8 | 28 | -2.6* | 0.064*
